Consider 8 compounds from PubChem BioAssay (NCI).

This is part of a sample that, as a whole, favours compounds with a hit. Of some 83,000 tested, about 20% had one in any assay.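 Plates (96-well) were seeded with cells, treated with compound at one concentration, and incubated for 48 hours before percent growth was determined.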 A number with no mark means an inactive call. Calls of active or inactive are those of the source. Rule for the calls: active = growth percent below 10; inactive = the rest.

Among the test systems are SR leukemia; RPMI-8226 leukemia; OVCAR-8 ovarian; OVCAR-5 ovarian; OVCAR-4 ovarian; SK-OV-3 ovarian; IGROV1 ovarian; OVCAR-3 ovarian; HS 578T breast; NCI/ADR-RES ovarian; T-47D breast; BT-549 breast; MDA-MB-435 melanoma; SW-620 colon; MCF7 breast; HCT-116 colon; HCC-2998 colon; KM12 colon; MDA-MB-468 breast.
Common to all, as to assay: NCI-60 one-dose screen, 48 h (100 = growth as untreated, 0 = no growth, -100 = all killed)
Common to all, as to conditions: 10 µM

In the case of `COc1cc2c3c(n(CCCNC(C)C)c(=O)c2cc1OC)-c1nc2c(cc1C3=O)OCO2`, the growth is 2.57% (active) in the experiment with SR leukemia; -26.2% (active) in the experiment on RPMI-8226 leukemia; -58% (active) in the experiment on OVCAR-8 ovarian; -93.2% (active) with OVCAR-5 ovarian; 49.8% in the experiment with OVCAR-4 ovarian; 26.5% in the experiment with SK-OV-3 ovarian. The growth in the experiment on IGROV1 ovarian is 40.8%; in the experiment on OVCAR-3 ovarian, -97.4% (active); in the experiment on HS 578T breast, 88.8%; in the experiment with NCI/ADR-RES ovarian, -72% (active); with T-47D breast, 43.9%; in the experiment on BT-549 breast, 49.1%. Also, the growth is -86.9% (active) in the experiment on MDA-MB-435 melanoma; -62.8% (active) in the experiment on SW-620 colon; -89.8% (active) in the experiment with MCF7 breast; -60.4% (active) in the experiment with HCT-116 colon; 65.5% in the experiment with HCC-2998 colon; -90.1% (active) with KM12 colon. Also, the growth in the experiment on MDA-MB-468 breast was -9.99% (active).

Regarding `C=C1CCC2C3(C)COC(c4c(F)cccc4F)OC3CCC2(C)C1CC(O)C1=CCOC1=O` (configuration not stated), the growth in the experiment on SR leukemia was 32.8%; in the experiment on RPMI-8226 leukemia, 12.6%; in the experiment on OVCAR-8 ovarian it was 7.07% (active); in the experiment with OVCAR-5 ovarian, 82.9%; in the experiment with OVCAR-4 ovarian, 60.2%; in the experiment on SK-OV-3 ovarian it was 100%. For the same compound, the growth was 59.3% in the experiment with IGROV1 ovarian; 38.2% with OVCAR-3 ovarian; 76.1% in the experiment on HS 578T breast; 11.6% in the experiment on NCI/ADR-RES ovarian; 47.6% in the experiment on T-47D breast; -9.18% (active) in the experiment on BT-549 breast. The growth in the experiment on MDA-MB-435 melanoma was 40%; in the experiment with SW-620 colon it was 3.41% (active); with MCF7 breast it was 19%; in the experiment with HCT-116 colon, -31.2% (active); in the experiment on HCC-2998 colon, 52.1%; in the experiment with KM12 colon, 54.3%. Further, the growth in the experiment on MDA-MB-468 breast is 66.1%.

As to `O=C(CSc1nnc(-c2c[nH]c3ccccc23)n1-c1ccccc1)Nc1ccc(C(=O)/C=C/c2ccc(Cl)cc2)cc1`, the growth with SR leukemia is 70.8%; in the experiment on RPMI-8226 leukemia, 4.94% (active); in the experiment with OVCAR-8 ovarian it was 85.5%; with OVCAR-5 ovarian it was 98.2%; with OVCAR-4 ovarian, 74.8%; in the experiment on SK-OV-3 ovarian, 80.7%. Also, the growth in the experiment on IGROV1 ovarian is 74.7%; in the experiment with OVCAR-3 ovarian, 69.6%; in the experiment on HS 578T breast, 73.2%; in the experiment on NCI/ADR-RES ovarian, 92.9%; with T-47D breast it was 40.3%; with BT-549 breast, 93.5%. Also, the growth in the experiment on MDA-MB-435 melanoma is 64.1%; in the experiment on SW-620 colon it was 90.4%; in the experiment with MCF7 breast, 6.09% (active); in the experiment on HCT-116 colon it was -37.3% (active); in the experiment on HCC-2998 colon it was 78%; with KM12 colon, 64.5%. Moreover, in the experiment on MDA-MB-468 breast, the growth is 65.9%.

For `O=C(NO)c1ccc(CNC(=O)[C@H]2Cc3c([nH]c4ccccc34)[C@H](c3ccc(Cl)cc3)N2)cc1`, the growth in the experiment on SR leukemia was 17.2%; in the experiment with RPMI-8226 leukemia, 16.9%; in the experiment on OVCAR-8 ovarian, 16.1%; in the experiment on OVCAR-5 ovarian, -6.43% (active); in the experiment with OVCAR-4 ovarian, 39.7%; in the experiment with SK-OV-3 ovarian, -12.7% (active). Further, the growth was -24.6% (active) with IGROV1 ovarian; 7.44% (active) in the experiment with OVCAR-3 ovarian; 6.12% (active) in the experiment with HS 578T breast; 42% in the experiment on NCI/ADR-RES ovarian; -2.39% (active) in the experiment on T-47D breast; 26.9% in the experiment on BT-549 breast. For the same compound, the growth in the experiment on MDA-MB-435 melanoma is 4.26% (active); in the experiment on SW-620 colon, -51.6% (active); in the experiment on MCF7 breast it was 3% (active); with HCT-116 colon it was 1.03% (active); in the experiment on HCC-2998 colon, -53.2% (active); in the experiment on KM12 colon, 19.6%. Further, the growth with MDA-MB-468 breast is -33.5% (active).

Regarding `Nc1nc(Nc2ccccc2)nn1Cc1c(Cl)cccc1Cl`, the growth with SR leukemia is 25%; in the experiment with RPMI-8226 leukemia, 27.1%; in the experiment with OVCAR-8 ovarian it was 42.3%; with OVCAR-5 ovarian, 46.6%; in the experiment on OVCAR-4 ovarian, 39.7%; in the experiment with SK-OV-3 ovarian, 51.3%. Also, the growth in the experiment on IGROV1 ovarian is 11.2%; in the experiment with OVCAR-3 ovarian, 54.6%; with HS 578T breast it was 29.3%; in the experiment on NCI/ADR-RES ovarian it was 10.6%; in the experiment on T-47D breast it was 15%; with BT-549 breast, 23.6%. Moreover, the growth in the experiment with MDA-MB-435 melanoma is 48.4%; in the experiment on SW-620 colon, 56.3%; with MCF7 breast it was 16%; in the experiment on HCT-116 colon it was 22.4%; in the experiment with HCC-2998 colon, 15.2%; in the experiment with KM12 colon, 13%. Also, the growth in the experiment on MDA-MB-468 breast was 5.3% (active).

Turning to `O=C(Nc1ccc(Cl)c([N+](=O)[O-])c1)Nc1ccc(Cl)c([N+](=O)[O-])c1`, the growth in the experiment on SR leukemia was 12.4%; with RPMI-8226 leukemia, -20.5% (active); in the experiment with OVCAR-8 ovarian, 20.7%; in the experiment on OVCAR-5 ovarian it was 49.8%; in the experiment on OVCAR-4 ovarian, 23.2%; with SK-OV-3 ovarian, 79.4%. Further, the growth in the experiment with IGROV1 ovarian was 15.3%; with OVCAR-3 ovarian it was 9.61% (active); in the experiment on HS 578T breast it was 45.1%; in the experiment with NCI/ADR-RES ovarian, 6.5% (active); with T-47D breast it was 1.86% (active); in the experiment on BT-549 breast, -11.6% (active). The growth was 13.3% in the experiment on MDA-MB-435 melanoma; 18.7% in the experiment with SW-620 colon; -5.85% (active) with MCF7 breast; 9.36% (active) in the experiment with HCT-116 colon; 12.7% in the experiment with HCC-2998 colon; 5.87% (active) in the experiment with KM12 colon. In addition, in the experiment on MDA-MB-468 breast, the growth was -27.2% (active).

As to `COc1cc(/C=C/C(=O)c2ccc(F)cc2)ccc1Oc1nc(Nc2ccc(F)cc2)nc(N(C)C)n1`, the growth was 4.07% (active) with SR leukemia; 24.2% in the experiment on RPMI-8226 leukemia; 42.7% with OVCAR-8 ovarian; 93.1% in the experiment on OVCAR-5 ovarian; 56.1% in the experiment on OVCAR-4 ovarian; 103% in the experiment on SK-OV-3 ovarian. Besides, the growth was 93.8% in the experiment with IGROV1 ovarian; 64.2% with OVCAR-3 ovarian; 59.3% in the experiment with HS 578T breast; 50.6% in the experiment with NCI/ADR-RES ovarian; 28.5% in the experiment with T-47D breast; 88.6% with BT-549 breast. In addition, the growth in the experiment on MDA-MB-435 melanoma is 68.5%; in the experiment with SW-620 colon, 2.33% (active); with MCF7 breast, 16.6%; in the experiment with HCT-116 colon, 30.2%; in the experiment on HCC-2998 colon, 89%; in the experiment on KM12 colon, 61%. Moreover, the growth with MDA-MB-468 breast was 28%.

As to `COc1cc(-c2nc3cc(Cl)c(Cl)cc3[nH]2)ccc1OCc1nnc(-c2ccc(Br)cc2)o1`, the growth in the experiment with SR leukemia is -34.4% (active); in the experiment with RPMI-8226 leukemia it was -23.2% (active); with OVCAR-8 ovarian, 15.7%; in the experiment with OVCAR-5 ovarian, 39.6%; with OVCAR-4 ovarian, -92.2% (active); with SK-OV-3 ovarian, -11.1% (active). Moreover, the growth in the experiment with IGROV1 ovarian is 42%; in the experiment on OVCAR-3 ovarian it was -47.6% (active); with HS 578T breast, -22.5% (active); with NCI/ADR-RES ovarian it was 22%; in the experiment with T-47D breast, -38.4% (active); in the experiment with BT-549 breast, -73.4% (active). The growth was -18.7% (active) in the experiment on MDA-MB-435 melanoma; 21.6% with SW-620 colon; 5.68% (active) in the experiment on MCF7 breast; 2.89% (active) in the experiment on HCT-116 colon; 69.2% with HCC-2998 colon; 46.1% in the experiment on KM12 colon. In addition, the growth in the experiment with MDA-MB-468 breast is -10.9% (active).
